# Laboratory results from PubChem BioAssay AID1224861 (National Center for Advancing Translational Sciences (NCATS), 2016).
# Inconclusive results are not listed. Unmarked numbers belong to inactive results. The source made the active and inactive calls. Calls follow the shape of the dose curve; as a rule, active = well fitted cell-killing curve with a large enough effect; inconclusive = small, poorly fitted or top-dose-only effect, or effect the other way; inactive = flat fitted curve, though single readings scatter.
# Assay: Compound cytotoxicity measured by an ATP content assay as a counter-screen for lead compounds in human astrocytes
# Details: human astrocytes viability, ATP luminescence; series mostly up to 46.1 µM; activity change, negative = cytotoxicity: at the top concentration
# Experimental: National Center for Advancing Translational Sciences [NCATS] Johns Hopkins University School of Medicine Florida State University Assay Overview: Many compounds can cause cytotoxicity at high compound concentrations. […] The compound cytotoxicity may also cause side effects or toxicity in human. Thus, the compound cytotoxicity needs to be measured in each cell type and each compound incubation time - same as these in the compound screening assay. The compound cytotoxicity can be measured by cell viability assays such as the ATP content assay. We use an ATP content assay kit for cell viability measurement. It measures ATP content (level) in human astrocytes using a luminescence readout that is proportional to viable cell numbers. Decrease in the luminescence signal after the compound treatment indicates reduced cell viability and cell death caused by compound treatment.
# Assay Protocol Summary: The medium for astrocytes contains AM basal medium (ScienCell, Cat.# 1801), AGS (ScienCell, Cat.# 1801), 10% FBS, and 1% Pen/Strep. The ATP content assay kit (PerkinElmer, Cat.# 6016731) was used to determine cell viability. The reagent was reconstituted and prepared as described by the manufacturer. Cells were seeded in 384- or 1536-well assay plates and cultured at 37 C with 5% CO2 for 16 to 20 hours. The typical cell seeding density in the 1536-well plate assay is 350 cells/well in 3 ul medium for astrocytes in the tissue cultured treated/PDL coated plates. Compounds were added to cells and incubated for a specific time such as 6, 24, or 72 hours before addition of the reagent mixture of the ATP content assay kit at 1:1 ratio. After incubation at room temperature for 10 minutes, the luminescence intensity in assay plates was measured using a ViewLux plate reader (PerkinElmer). […] The percentage inhibitions of the decreased cell viability by small molecules were then calculated that indicate compound cytotoxicity.
Compound,Potency,"activity change, negative = cytotoxicity [%]"
O=c1c2ccccc2[se]n1-c1ccccc1,9.75 µM (active),–
CC(C)[N+](C)(CCC(C(N)=O)(c1ccccc1)c1ccccc1)C(C)C,–,5.53
COc1cccc2c1C(=O)c1c(O)c3c(c(O)c1C2=O)C[C@@](O)(C(=O)CO)CC3OC1CC(N2CCOC(OC)C2)C(O)C(C)O1 (some centres undefined),–,-2.9
O=C1CCC[C@@H]2[C@H]3CCCN4CCC[C@@H](CN12)[C@@H]34,–,13.7
CC[n+]1c(-c2ccccc2)c2cc(N)ccc2c2ccc(N)cc21,–,14.2
COC1(CS(=O)c2ccccc2)CCN(CCc2c[nH]c3ccc(F)cc23)CC1 (centres undefined),–,6.46
O=C(Nc1ccc(Br)cc1)c1cc(Br)cc(Br)c1O,15.5 µM (active),–
CC(C)N[C@@H]1CCn2c(=O)[nH]c3cccc(c32)[C@@H]1O,–,14.5
CC(O)CN1CCN(CC(=O)[O-])CCN(CC(=O)[O-])CCN(CC(=O)[O-])CC1.[Gd+3] (centres undefined),–,13.1
COP(=S)(OC)SCN1C(=O)c2ccccc2C1=O,–,-1.28
O=C1C=CC[C@@H]2[C@H]3CCCN4CCC[C@@H](CN12)[C@@H]34,–,11
Oc1ccc([C@H]2CNCc3c2ccc(O)c3O)cc1O,–,10
Cc1ccc([N+](=O)[O-])[c]2c1[O][Hg]2,3.08 µM (active),–
CN1CC[C@@]2(C)c3cc(OC(=O)Nc4ccccc4)ccc3N(C)[C@@H]12,–,10.3
